Reference: PubChem BioAssay
Where “and” joins values, the source holds several entries; their conditions need not be identical. Equal entries are not always repeated. For some assays here: Potency and affinity values are given separately. Some compounds were tested as several samples or in several runs, with calls that do not always agree. Calls of active or inactive are those of the source. A call without a number means that no potency is given here. Unless noted, how the calls were made is not given here.

Key:
[1] = antimalarial activity against Dd2 strain (AID 2302;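 active means growth inhibition above 50% at the single 2 µM test dose, taken to imply half-maximal potency below 2 µM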); settings: P. falciparum Dd2 in RBCs, LDH growth readout, 72 h; at 2 µM; stronger effect = higher value
[2] = HepG2 cytotoxicity, primary screen, cytotoxicity control for P. falciparum antimalarial project, cell-based, ATP luminescence (AID 2303;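 active means inhibition above 50%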); settings: HepG2 viability, 24-48 h, at 10 µM, stronger effect = higher value
[3] = target: L-lactate dehydrogenase (Plasmodium falciparum (isolate CDC / Honduras)) (UniProt Q27743); assay: PfLDH activity inhibition – cell lysate, 3D7 strain, counter-screen for P. falciparum growth inhibition project (AID 2304); settings: P. falciparum 3D7 crude extract, LDH APAD/NBT absorbance; at 2 µM; stronger effect = higher value
[4] = inhibition of 3D7 malaria parasite growth – strain 3D7 (AID 2306); settings: P. falciparum 3D7 erythrocytic growth, LDH absorbance, 72 h; at 2 µM; stronger effect = higher value
[5] = target: Calcium-dependent protein kinase 1 (Plasmodium falciparum (isolate 3D7)) (UniProt P62344); assay: PfCDPK1 kinase inhibitors, biochemical, TCAMS library (AID 1159585; cut-off not given, nearly all actives have IC50 up to about 0.98 µM;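 further: inhibitors leave more ATP so luminescence rises with inhibition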); settings: recombinant PfCDPK1, Kinase-Glo ATP depletion luminescence
[6] = target: Plasmodium falciparum protein kinase 6 (PK6, PF3D7_1337100) (UniProt Q8IDW1); assay: PfPK6 kinase inhibitors, biochemical, TCAMS library (AID 1159586); settings: recombinant PfPK6, Kinase-Glo ATP depletion luminescence
[7] = target: Protein kinase 7 (PK7), Plasmodium falciparum 3D7 (PF3D7_0213400) (UniProt Q7YTF7); assay: inhibition of Plasmodium PK7 catalytic activity – biochemical, TCAMS antimalarial set, Kinase-Glo luminescence (AID 1159587); settings: recombinant PfPK7, Kinase-Glo ATP depletion luminescence
[8] = target: Calcium-dependent protein kinase 4 (Plasmodium falciparum (isolate 3D7)) (UniProt Q8IBS5); assay: PfCDPK4 kinase inhibitors, biochemical, TCAMS library (AID 1159588; cut-off not given, nearly all actives have IC50 up to about 0.91 µM); settings: recombinant PfCDPK4, Kinase-Glo ATP depletion luminescence
Sequence of Calcium-dependent protein kinase 4 (Plasmodium falciparum (isolate 3D7)) (Q8IBS5 whole entry, looked up): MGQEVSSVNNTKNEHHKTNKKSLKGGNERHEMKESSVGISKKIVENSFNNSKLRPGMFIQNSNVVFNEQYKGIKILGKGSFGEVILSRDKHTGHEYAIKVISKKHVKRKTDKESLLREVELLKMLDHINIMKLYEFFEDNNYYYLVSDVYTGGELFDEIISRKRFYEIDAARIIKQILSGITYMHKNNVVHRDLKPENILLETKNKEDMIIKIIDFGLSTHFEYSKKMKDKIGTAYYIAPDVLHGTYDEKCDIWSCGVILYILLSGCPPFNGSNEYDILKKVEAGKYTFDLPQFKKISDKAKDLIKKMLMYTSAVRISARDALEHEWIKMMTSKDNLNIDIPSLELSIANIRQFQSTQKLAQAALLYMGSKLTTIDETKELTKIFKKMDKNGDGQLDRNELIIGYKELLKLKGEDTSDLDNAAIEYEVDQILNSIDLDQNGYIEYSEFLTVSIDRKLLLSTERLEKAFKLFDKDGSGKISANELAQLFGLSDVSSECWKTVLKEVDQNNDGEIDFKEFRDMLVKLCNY

Sequence of Plasmodium falciparum protein kinase 6 (PK6, PF3D7_1337100) (Q8IDW1 1-305): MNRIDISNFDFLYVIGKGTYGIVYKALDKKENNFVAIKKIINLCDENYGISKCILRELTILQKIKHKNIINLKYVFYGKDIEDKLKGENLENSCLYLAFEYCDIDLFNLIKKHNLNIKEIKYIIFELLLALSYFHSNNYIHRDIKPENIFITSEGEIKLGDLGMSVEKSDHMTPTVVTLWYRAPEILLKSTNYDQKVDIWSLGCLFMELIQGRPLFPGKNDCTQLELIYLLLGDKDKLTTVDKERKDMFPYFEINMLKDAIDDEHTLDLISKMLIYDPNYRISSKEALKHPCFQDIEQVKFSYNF
Sequence of L-lactate dehydrogenase (Plasmodium falciparum (isolate CDC / Honduras)) (Q27743 whole entry, looked up): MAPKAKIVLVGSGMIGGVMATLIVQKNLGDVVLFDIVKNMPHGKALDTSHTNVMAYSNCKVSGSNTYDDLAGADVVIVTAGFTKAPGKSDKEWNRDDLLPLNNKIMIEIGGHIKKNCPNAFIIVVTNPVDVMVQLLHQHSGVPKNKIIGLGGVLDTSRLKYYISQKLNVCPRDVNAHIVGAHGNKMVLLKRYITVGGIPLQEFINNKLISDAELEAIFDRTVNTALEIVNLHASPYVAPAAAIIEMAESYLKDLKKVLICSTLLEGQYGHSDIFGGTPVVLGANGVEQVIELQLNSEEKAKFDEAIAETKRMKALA
Sequence of Calcium-dependent protein kinase 1 (Plasmodium falciparum (isolate 3D7)) (P62344 whole entry, looked up): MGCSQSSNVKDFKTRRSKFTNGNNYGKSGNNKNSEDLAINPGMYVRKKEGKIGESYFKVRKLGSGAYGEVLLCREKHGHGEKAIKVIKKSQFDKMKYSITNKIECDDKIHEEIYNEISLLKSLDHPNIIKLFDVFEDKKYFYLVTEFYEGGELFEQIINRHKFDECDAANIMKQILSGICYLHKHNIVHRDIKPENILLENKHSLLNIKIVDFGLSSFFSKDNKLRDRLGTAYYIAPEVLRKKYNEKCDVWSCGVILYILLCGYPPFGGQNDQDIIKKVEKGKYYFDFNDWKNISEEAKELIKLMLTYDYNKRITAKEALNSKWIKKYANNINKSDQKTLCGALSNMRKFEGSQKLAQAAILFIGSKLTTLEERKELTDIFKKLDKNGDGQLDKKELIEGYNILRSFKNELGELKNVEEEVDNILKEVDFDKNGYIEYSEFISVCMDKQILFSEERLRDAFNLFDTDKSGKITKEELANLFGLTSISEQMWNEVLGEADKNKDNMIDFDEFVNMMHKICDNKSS
Sequence of Protein kinase 7 (PK7), Plasmodium falciparum 3D7 (PF3D7_0213400) (Q7YTF7 1-343): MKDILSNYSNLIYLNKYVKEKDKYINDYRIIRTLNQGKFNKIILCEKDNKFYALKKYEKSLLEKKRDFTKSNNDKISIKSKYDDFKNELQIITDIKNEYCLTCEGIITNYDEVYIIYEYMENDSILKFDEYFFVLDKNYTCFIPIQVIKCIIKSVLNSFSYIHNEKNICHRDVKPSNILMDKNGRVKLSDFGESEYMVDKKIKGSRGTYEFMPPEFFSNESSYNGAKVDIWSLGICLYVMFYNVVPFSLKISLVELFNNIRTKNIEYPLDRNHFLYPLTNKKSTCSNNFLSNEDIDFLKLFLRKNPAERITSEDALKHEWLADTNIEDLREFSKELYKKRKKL

SMILES	growth inhibition [1]	inhibition [2]	inhibition [3]	growth inhibition [4]	outcome [5]	outcome [6]	outcome [7]	outcome [8]
O=C(/C=C/c1ccc(Cl)c(Cl)c1)NCc1ccc(CN2CCC(c3c[nH]c4ccccc34)CC2)cc1	86% (active)	59% (active)	-2% (inactive)	101% (active)	inactive	inactive	inactive	inactive
CNCCCN(C)C(=O)Oc1c(Br)c(C)nc(C)c1-c1ccc(Oc2ccc(OC(F)(F)F)cc2)cc1	96% (active)	17% (inactive)	3% (inactive)	96% (active)	inactive	inactive	inactive	inactive
CC(Cc1ccc(Sc2ccccc2)cc1)NCC(O)c1cccc(C(F)(F)F)c1 (centres undefined)	53% (active)	-1% (inactive)	2% (inactive)	99% (active)	inactive	inactive	inactive	inactive
CCOC(C(=O)OCCN(C(C)C)C(C)C)(c1ccccc1)c1ccccc1	4% (inactive)	4% (inactive)	-2% (inactive)	97% (active)	inactive	inactive	inactive	inactive
S=C(Nc1ccccc1Cl)NC1CCC(CN2CCC(c3c[nH]c4ccccc34)CC2)CC1 (centres undefined)	12% (inactive)	31% (inactive)	8% (inactive)	90% (active)	inactive	inactive	inactive	inactive
CC(Cc1ccc(OCc2ccccc2)cc1)NCC(O)c1cccc(Cl)c1 (centres undefined)	99% (active)	50% (active)	5% (inactive)	99% (active)	inactive	inactive	inactive	inactive
O=C(/C=C/c1ccc(Cl)c(Cl)c1)N1CCC(CN2CCC(c3c(-c4ccc(F)cc4)[nH]c4ccccc34)CC2)CC1	98% (active)	19% (inactive)	-3% (inactive)	101% (active)	inactive	inactive	inactive	inactive
CN1C(=O)OC[C@@H]1Cc1ccc2[nH]cc(C3=CCN(Cc4ccccc4)CC3)c2c1	66% (active)	4% (inactive)	-9% (inactive)	86% (active)	inactive	inactive	inactive	inactive
COC(C(=O)OCCC1CCCN1C)(c1ccccc1)C1CCCCC1 (centres undefined)	5% (inactive)	3% (inactive)	4% (inactive)	100% (active)	inactive	inactive	inactive	inactive
OC(CNC12CC3CC(CC(C3)C1)C2)c1cccc(C(F)(F)F)c1 (centres undefined)	98% (active)	16% (inactive)	-3% (inactive)	97% (active)	inactive	inactive	inactive	inactive
CN(CC(=O)N1CCN(S(=O)(=O)c2cccc(Cl)c2)CC1CN1CCCC1)c1ccc(Cl)c(Cl)c1 (centres undefined)	32% (inactive)	32% (inactive)	-1% (inactive)	89% (active)	inactive	inactive	inactive	inactive
CC(C)NC(=O)Cn1cc(C2CCN(CC3CCN(C(=O)/C=C/c4ccc(Cl)c(Cl)c4)CC3)CC2)c2ccccc21	55% (active)	31% (inactive)	-2% (inactive)	97% (active)	inactive	inactive	inactive	inactive
CC(Cc1ccc(CSC(C)C)cc1)NCC(O)c1cccc(Cl)c1 (centres undefined)	98% (active)	11% (inactive)	-8% (inactive)	98% (active)	inactive	inactive	inactive	inactive
O=C(NC1CCC(CN2CCC(c3c[nH]c4ccccc34)CC2)CC1)c1[nH]c(=O)[nH]c(=O)c1F (centres undefined)	59% (active)	5% (inactive)	-2% (inactive)	99% (active)	inactive	inactive	inactive	inactive
CC1=C(C(=O)NC2CCC(CN3CCC(c4c[nH]c5ccccc45)CC3)CC2)Cc2ccccc21 (centres undefined)	24% (inactive) and 15% (inactive)	41% (inactive) and 37% (inactive)	6% (inactive) and 7% (inactive)	97% (active) and 99% (active)	inactive	inactive	inactive	inactive
Oc1ccc(Cl)cc1CN1CCC(CCOC(c2ccccc2)c2ccccc2)CC1	99% (active)	14% (inactive)	4% (inactive)	98% (active)	inactive	inactive	inactive	inactive
Cc1ccc(C(=O)Nc2ccnc(N(C)C3CCN(Cc4cccc(O)c4)CC3)c2)cn1	1% (inactive)	0% (inactive)	4% (inactive)	90% (active)	inactive	inactive	inactive	inactive
c1ccc(C(OCCC2CCN(Cc3cccc4cccnc34)CC2)c2ccccc2)cc1	99% (active)	9% (inactive)	0% (inactive)	99% (active)	inactive	inactive	inactive	inactive
CNCCN(C)C(=O)Oc1c(Br)c(C)nc(C)c1-c1ccc(Oc2ccc(OC(F)(F)F)cc2)cc1	98% (active)	19% (inactive)	2% (inactive)	98% (active)	inactive	inactive	inactive	inactive
Fc1ccc2[nH]cc(CCN3CCC(CNCc4ccccc4)CC3)c2c1	94% (active)	67% (active)	4% (inactive)	100% (active)	inactive	inactive	inactive	inactive
COc1ccc(CN(C2CC2)C(C)C(=O)c2[nH]c(C)c(C(C)=O)c2C)cc1 (centres undefined)	64% (active)	40% (inactive)	-3% (inactive)	98% (active)	inactive	inactive	inactive	inactive
COc1ccc(OC)c(C(O)CNC(C)C)c1 (centres undefined)	-2% (inactive)	3% (inactive)	-9% (inactive)	96% (active)	inactive	inactive	inactive	inactive

SMILES	growth inhibition [1]	inhibition [2]	inhibition [3]	growth inhibition [4]	outcome [5]	outcome [6]	outcome [7]	outcome [8]
CN1C(=O)[C@H](NC(=O)[C@@H](Cc2ccccc2)NC(=S)Nc2ccccc2)N=C(c2ccccc2)c2ccccc21	23% (inactive)	-8% (inactive)	-1% (inactive)	86% (active)	inactive	inactive	inactive	inactive
CC[C@H]1CN2CC[C@@H]1C[C@H]2[C@H](O)c1cc(N2CCC(O)(c3ccc(Cl)cc3)CC2)nc2ccc(OC)cc12	98% (active)	21% (inactive)	-8% (inactive)	101% (active)	inactive	inactive	inactive	inactive
CC(Cc1ccc(NC(=O)CCCc2ccccc2)cc1)NCCc1cccc(Cl)c1 (centres undefined)	3% (inactive)	12% (inactive)	-5% (inactive)	94% (active)	inactive	inactive	inactive	inactive
CN1CCC(N(C)c2nccc(N3CCN(Cc4cncn4Cc4ccccc4)CC3)n2)CC1	100% (active)	15% (inactive)	3% (inactive)	100% (active)	inactive	inactive	inactive	inactive
CCOC(C(=O)OCC1CCCN(C)C1)(c1ccccc1)c1ccccc1 (centres undefined)	3% (inactive)	13% (inactive)	0% (inactive)	98% (active)	inactive	inactive	inactive	inactive
CC(=O)Nc1ccc(CN2CCC(N(C)c3cc(NC(=O)c4cccs4)ccn3)CC2)cc1	43% (inactive)	-1% (inactive)	2% (inactive)	101% (active)	inactive	inactive	inactive	inactive
O=C(Cc1cc(=O)oc2cc(O)ccc12)NC1CCC(CN2CCC(c3c[nH]c4ccccc34)CC2)CC1 (centres undefined)	-10% (inactive)	5% (inactive)	-1% (inactive)	96% (active)	inactive	inactive	inactive	inactive
CNCCN(C)C(=O)Oc1c(Cl)c(C)nc(C)c1-c1ccc(Oc2ccc(OC(F)(F)F)cc2)cc1	96% (active)	-2% (inactive)	-2% (inactive)	97% (active)	inactive	inactive	inactive	inactive
CN(c1cc(NC(=O)c2ccc(F)cc2)ccn1)C1CCN(Cc2ccc(C#N)cc2)CC1	54% (active)	13% (inactive)	2% (inactive)	87% (active)	inactive	inactive	inactive	inactive
CC(=O)N(Cc1cccc(-c2ccc(CNCCc3ccccc3)cc2)c1)C1CCN(Cc2ccccc2)CC1	50% (active)	32% (inactive)	-5% (inactive)	99% (active)	inactive	inactive	inactive	inactive
CN(c1cc(NC(=O)c2ccc(F)cc2)ccn1)C1CCN(Cc2cccc(C#N)c2)CC1	83% (active)	73% (active)	1% (inactive)	97% (active)	inactive	inactive	inactive	inactive
CC[C@H]1CN2CC[C@@H]1C[C@H]2[C@H](O)c1cc(N2CCC(N3CCCCC3)CC2)nc2ccc(OC)cc12	77% (active)	0% (inactive)	3% (inactive)	99% (active)	inactive	inactive	inactive	inactive
O=C(/C=C/c1ccc(Cl)c(Cl)c1)NC1[C@@H]2CC[C@H]1CC(CN1CCC(c3c[nH]c4ccccc34)CC1)C2 (some centres undefined)	100% (active)	31% (inactive)	-2% (inactive)	100% (active)	inactive	inactive	inactive	inactive
CC(C)CNCc1cccc(-c2ccc(CN(C(=O)NC3CCCCC3)C3CCN(Cc4ccccc4)CC3)cc2)c1	51% (active)	27% (inactive)	-2% (inactive)	97% (active)	inactive	inactive	inactive	inactive
O=C(NC1CCN(CC2(c3ccc(Cl)cc3)CCC2)CC1)c1cscn1	95% (active)	-2% (inactive)	-1% (inactive)	98% (active)	inactive	inactive	inactive	inactive
CC[C@H]1CN2CC[C@@H]1C[C@H]2[C@H](O)c1cc(N2CCCC(C)(C)C2)nc2ccc(OC)cc12	72% (active)	25% (inactive)	3% (inactive)	101% (active)	inactive	inactive	inactive	inactive
O=C(C=Cc1ccccc1C(F)(F)F)NC1CCC(CN2CCC(c3c[nH]c4ccccc34)CC2)CC1 (centres undefined)	47% (inactive) and 90% (active)	47% (inactive) and 73% (active)	-1% (inactive) and 1% (inactive)	102% (active)	inactive	inactive	inactive	inactive
CC[C@H]1CN2CC[C@@H]1C[C@H]2[C@H](O)c1cc(-c2ccc(F)cc2)nc2ccc(O)cc12	99% (active)	25% (inactive)	-2% (inactive)	99% (active)	inactive	inactive	inactive	inactive
O=C(/C=C/c1ccc(Cl)c(Cl)c1)NC1CCC(CN2CCC(c3c[nH]c4cc(C(F)(F)F)ccc34)CC2)CC1 (centres undefined)	38% (inactive) and 85% (active)	11% (inactive) and 40% (inactive)	1% (inactive) and 6% (inactive)	98% (active) and 102% (active)	inactive	inactive	inactive	inactive
COc1c(F)cc(CC(C)NCC(O)c2cccc(Cl)c2)cc1F (centres undefined)	86% (active)	0% (inactive)	0% (inactive)	93% (active)	inactive	inactive	inactive	inactive
O=C(C=Cc1ccc(F)c(Br)c1)NC1CCC(CN2CCC(c3c[nH]c4ccccc34)CC2)CC1 (centres undefined)	67% (active) and 50% (active)	39% (inactive) and 28% (inactive)	2% (inactive) and 5% (inactive)	103% (active) and 102% (active)	inactive	inactive	inactive	inactive
